Assay outcomes (PubChem)
An excerpt weighted towards active compounds, which were near 12% of everything screened.
WT yeast gro inh: growth inhibition of WT yeast, mitochondrial fusion screen. mitochondrial fusion phenotypic screen, WT strain. inhibition, % at 10 µM. hit rate 2.1% among 190,000; in the data active = inhibition above about 58%; tested in S. cerevisiae
Lmaj promast: inhibitors of Leishmania major promastigote growth; Leishmania major promastigotes, resazurin fluorescence viability; inhibition, % at 10 µM; hit rate 9% among 200,000; AID 1063; in the data active = inhibition above about 50%;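 note: promastigotes grown with compound for 44 hours at 28 °C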
Arbovirus anti: antivirals against arbovirus infection; hit rate 0.37% among 200,000; inhibition, % at 10 µM; arbovirus infection cell-based antiviral screen; in the data active = inhibition above about 30%
CHOP inhibitor: blocks CHOP induction under ER stress; CHO-K1 CHOP-promoter luciferase, tunicamycin-induced, 15-18 h; inhibition, % at 10 µM; hit rate 3.8% among 220,000; AID 2732;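 active = compounds that reduced the stress-induced luciferase reporter signal by more than about 70% of percent inhibition, limit read from the data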;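 note: 0% = tunicamycin plus vehicle and 100% = wells without tunicamycin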
Starred values were filed as active, the others as inactive; nt = not tested or not shown.

SMILES	WT yeast gro inh	Lmaj promast	Arbovirus anti	CHOP inhibitor
Cc1cccc2cc(CN(CC3CCCO3)C(c3nnnn3Cc3ccco3)C(C)C)c(=O)[nH]c12 (centres undefined)	14.6	50.2*	-15.8	42.9
COc1ccc(S(=O)(=O)N2CCC(N3CCCCC3)CC2)cc1	4.0	91.9*	-6.2	-5.4
Cc1ccc(Cn2cnc3sc4c(c3c2=O)CCC4)c(C)c1	-8.4	-4.2	1.4	76.9*
O=C(COC(=O)c1ccccc1F)Nc1cccnc1Cl	3.2	1.4	4.4	9.8
Cc1nnc(SCC(=O)NCc2ccc3c(c2)OCO3)[nH]c1=O	-2.1	-7.9	-1.7	5.7
CCOc1ccc(/C=C(\C#N)C(=O)NCC2CCCO2)cc1OCC (centres undefined)	-17.6	64.2*	-4.4	-13.2
COc1ccc(-n2c(NN)nc3sc4c(c3c2=O)CCCC4)cc1	9.3	0.8	-13.3	8.6
O=c1c2ccccc2nc(-c2ccco2)n1Cc1ccccc1	7.6	6.3	6.9	47.2
O=C(Nc1ccc(Cc2ccc(NC(=O)C3CC3)c(O)c2)cc1O)C1CC1	-15.5	51.9*	-10.9	-23.6
CCCCCc1nc2c(c(=O)c3ccccc3n2C)c(=O)n1Cc1ccc(OC)cc1	nt	nt	nt	-34.0
CCCOc1nc2c(c(=O)n(C)c(=O)n2C)n1C	nt	nt	nt	-18.5
CCOCCc1nnc(NC(=O)Cc2c(F)cccc2Cl)s1	-23.4	-5.6	7.2	14.4
S=C(Nc1ccc(Oc2ccccc2)cc1)N(CCCN1CCOCC1)Cc1ccccn1	16.1	24.6	1.2	30.6
CCC(C)[C@H](NC(=O)Nc1ccccc1F)C(=O)OC (some centres undefined)	nt	nt	nt	13.1
Cc1ccc(-n2[nH]c(C)c(/C=C3/C=Nc4ccccc43)c2=O)cc1C	5.3	-0.9	-6.2	16.0
CC1CCc2c(sc3nc(CN4CCOCC4)nc(N4CCc5ccccc5C4)c23)C1 (centres undefined)	23.4	13.3	-0.1	24.3
CCN1C(=O)C(C(=O)c2ccccc2)SC1=S (centres undefined)	11.1	-8.1	-0.9	12.4
COc1ccc(N2C(=O)CSC23CCC(C(C)(C)C)CC3)cc1 (centres undefined)	6.4	-3.2	16.6	78.5*
Cc1cc(C(=O)CN2C(=O)C(=O)N(CC(C)C)C2=O)c(C)n1-c1ccccc1F	-10.1	-10.0	2.3	7.2
C[C@H]1O[C@H](O[C@H]2[C@H](O)[C@@H](O)[C@@H](O[C@H]3[C@H](O)[C@@H](O)C(O)O[C@@H]3CO)O[C@@H]2CO)[C@H](O)[C@@H](O)[C@@H]1N[C@H]1C=C(CO)[C@@H](O)[C@H](O)[C@H]1O (some centres undefined)	2.2	nt	-6.3	-0.8
CCOC(=O)CNS(=O)(=O)c1cc(-c2nn(C)c(=O)c3ccccc23)ccc1C	70.5*	11.6	-6.6	27.6
NC(=O)C1CC(=O)N(c2ccc(OCc3c(Cl)cccc3Cl)cc2)C1 (centres undefined)	0.4	0.1	0.3	-16.3
Cc1ccc(-c2nn3c(C)nnc3s2)cc1NC(=O)c1ccc(-c2ccc(Cl)cc2Cl)o1	-8.5	-3.1	-34.2	80.6*
CC(C)(C)OC(=O)N[C@@H](Cc1ccccc1)c1nnc(SCC(=O)c2ccc(Cl)cc2)o1	14.4	5.2	22.7	85.7*
O=C(O)c1ccc(CSc2nnc(-c3ccccc3)n2-c2ccccc2)cc1	nt	nt	nt	7.3
SMILES	WT yeast gro inh	Lmaj promast	Arbovirus anti	CHOP inhibitor
COc1cc(C(=O)O)ccc1OCC(=O)N1CCOCC1	-0.4	3.7	-1.0	64.1
CN1CCN(Cc2ccc(-c3ccc(Cl)cc3)o2)CC1	15.8	93.7*	-15.4	-21.0
CC(C)(C)C1CCC(=NOC(=O)c2ccc(F)cc2)CC1 (centres undefined)	98.1*	-3.3	12.3	82.2*
CC(C)C(=O)NC(Nc1ccccc1F)C(Cl)(Cl)Cl (centres undefined)	-0.3	4.5	6.3	28.5
Cc1nc2c(-c3ccccc3)c[nH]n2c(=O)c1Cc1ccccc1	-13.1	58.9*	-17.6	-22.1
COc1ccc(-c2cc3c(nn2)-c2ccccc2C3=O)cc1	71.8	1.7	-23.7	77.9*
COc1ccc2c(C)nc(Nc3nc(-c4ccccc4)cc(=O)[nH]3)nc2c1	nt	nt	nt	19.6
CC(C)(C)NC(=S)Nc1ccc(Nc2ccccc2)cc1	73.4*	61.4*	-21.9	72.8*
CSc1ccc(/C=N/NC(=O)CN2CCN(Cc3ccc(C)cc3)CC2)cc1	5.0	1.4	-3.3	19.0
FC(F)(F)c1ccc(C2Nc3cccc4cccc(c34)N2)cc1	13.7	4.9	-7.5	87.0*
CCOc1ccc(S(=O)(=O)N/N=C(\C)C2CCCCC2)cc1	10.8	54.9*	-1.9	35.0
FC(F)(F)c1cc(N2CCOCC2)nc(-c2ccccc2)n1	-5.1	-2.5	15.0	37.1
Cc1nc2c(cnn2-c2ccccc2Cl)c(=O)n1-c1ccc(N2CCC(C)CC2)cc1	44.8	35.1	5.8	76.8*
CC1CCCCN1S(=O)(=O)c1ccc(S(=O)(=O)N(Cc2ccccc2)Cc2ccco2)cc1 (centres undefined)	0.4	68.6*	-4.4	11.9
CCOP(=O)(OCC)c1nc(/C=C/c2ccccc2)oc1NCc1ccccc1	83.3*	10.9	-6.9	38.1
CC1(C)OC(=O)C(=CNNc2c(Cl)cc(Cl)cc2Cl)C(=O)O1	nt	nt	nt	7.6
COc1ccc(-c2ccc(OC)c([C@H]3[C@H]4C=CC[C@@H](C)[C@@H]4C(=O)N3Cc3ccccc3)c2)cc1OC	nt	nt	nt	30.6
CCOc1ccc(NC(=S)N(CCc2c(C)[nH]c3ccc(C)cc23)Cc2ccco2)cc1	67.0*	72.7*	4.1	-18.7
Cc1ccc(-n2cc(CN3CCC(CO)(Cc4cccc(C(F)(F)F)c4)CC3)cn2)cc1	93.0*	98.6*	-31.5	16.1
CC(=O)ONC(=Nc1ccccc1)c1nonc1N	nt	nt	nt	18.7
Nc1nc(SCc2nc3scc(-c4cccs4)c3c(=O)[nH]2)n[nH]1	-6.0	-3.2	-1.1	77.5*
CCc1ccccc1NC(=S)N(Cc1ccc(C(=O)O)cc1)Cc1ccc(OC)c(OC)c1	-11.6	-3.3	7.2	-9.8
O=C(COC(=O)CC12CC3CC(CC(Br)(C3)C1)C2)NC(=O)NCc1ccco1	-7.9	-0.2	-0.5	70.8*
CC(=O)N1CCc2cc(Br)cc(S(=O)(=O)NCCCN3CCC(C)CC3)c21	3.0	98.6*	4.1	11.6
COC(=O)c1ccccc1NC(=O)N1CCN(Cc2ccco2)CC1	12.2	-4.0	-2.0	-7.2
SMILES	WT yeast gro inh	Lmaj promast	Arbovirus anti	CHOP inhibitor
CCN(CC)C(=O)CSc1nnc(-c2ccc(S(=O)(=O)N3CCCC3)cc2)o1	3.1	98.9*	11.3	-5.1
CN(C)S(=O)(=O)c1cccc(C(=O)Nc2ccc(S(=O)(=O)N3CCCC3)cc2)c1	-4.1	-0.5	6.0	25.5
O=C(COC(=O)C1(c2ccc(Cl)cc2)CCCC1)Nc1ncc(C(F)(F)F)cc1Cl	68.5*	-8.2	9.8	31.0
CON(C)c1nc(OCC#N)nc(N(C)C)n1	3.7	-6.2	-4.0	22.6
Cc1ccccc1NC(=O)N1CCN(S(=O)(=O)c2ccccc2)CC1	6.9	5.8	0.6	15.2
Nc1n[nH]c(C2CC2)c1N=Nc1ccc(Cl)cc1	nt	nt	nt	15.7
O=C(NCCN1CCOCC1)c1ccc(=O)oc1	61.9*	-0.5	8.6	-12.0
CCOc1cc(CNCCSc2nnnn2C)cc(Br)c1OCc1ccccc1F	1.8	35.9	-17.7	68.9
